Records with an inconclusive call do not appear. Active and inactive are the calls of the source.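 How the source made its calls, unless noted: active means growth inhibition above 25% in both replicates, a cutoff set 3 SD above the mean; inconclusive means above 25% in only one replicate; inactive means the rest.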
How the values were obtained:
[1] = Her2 expression decrease, cell viability multiplex – SKBR3 breast tumor cells, AlphaScreen, ATP viability, primary screen (AID 461;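 active means Her2 level under about 52% in both replicate screens, with viability over 70% of control, limit read from the data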;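 on Her2 level: lower value means less Her2 protein in the cells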;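 on viability: percent of carrier control wells set as 100% viability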); settings: SKBR3 Her2 protein level, 18-24 h, measured here: SKBR3 viability, ATP luminescence, at 10 µM
[2] = molecular target: Receptor tyrosine-protein kinase erbB-2 (Homo sapiens) (UniProt P04626); test: as above; settings: 18-24 h, at 10 µM, stronger effect = lower value
Receptor tyrosine-protein kinase erbB-2 (Homo sapiens), sequence (P04626 whole entry, looked up): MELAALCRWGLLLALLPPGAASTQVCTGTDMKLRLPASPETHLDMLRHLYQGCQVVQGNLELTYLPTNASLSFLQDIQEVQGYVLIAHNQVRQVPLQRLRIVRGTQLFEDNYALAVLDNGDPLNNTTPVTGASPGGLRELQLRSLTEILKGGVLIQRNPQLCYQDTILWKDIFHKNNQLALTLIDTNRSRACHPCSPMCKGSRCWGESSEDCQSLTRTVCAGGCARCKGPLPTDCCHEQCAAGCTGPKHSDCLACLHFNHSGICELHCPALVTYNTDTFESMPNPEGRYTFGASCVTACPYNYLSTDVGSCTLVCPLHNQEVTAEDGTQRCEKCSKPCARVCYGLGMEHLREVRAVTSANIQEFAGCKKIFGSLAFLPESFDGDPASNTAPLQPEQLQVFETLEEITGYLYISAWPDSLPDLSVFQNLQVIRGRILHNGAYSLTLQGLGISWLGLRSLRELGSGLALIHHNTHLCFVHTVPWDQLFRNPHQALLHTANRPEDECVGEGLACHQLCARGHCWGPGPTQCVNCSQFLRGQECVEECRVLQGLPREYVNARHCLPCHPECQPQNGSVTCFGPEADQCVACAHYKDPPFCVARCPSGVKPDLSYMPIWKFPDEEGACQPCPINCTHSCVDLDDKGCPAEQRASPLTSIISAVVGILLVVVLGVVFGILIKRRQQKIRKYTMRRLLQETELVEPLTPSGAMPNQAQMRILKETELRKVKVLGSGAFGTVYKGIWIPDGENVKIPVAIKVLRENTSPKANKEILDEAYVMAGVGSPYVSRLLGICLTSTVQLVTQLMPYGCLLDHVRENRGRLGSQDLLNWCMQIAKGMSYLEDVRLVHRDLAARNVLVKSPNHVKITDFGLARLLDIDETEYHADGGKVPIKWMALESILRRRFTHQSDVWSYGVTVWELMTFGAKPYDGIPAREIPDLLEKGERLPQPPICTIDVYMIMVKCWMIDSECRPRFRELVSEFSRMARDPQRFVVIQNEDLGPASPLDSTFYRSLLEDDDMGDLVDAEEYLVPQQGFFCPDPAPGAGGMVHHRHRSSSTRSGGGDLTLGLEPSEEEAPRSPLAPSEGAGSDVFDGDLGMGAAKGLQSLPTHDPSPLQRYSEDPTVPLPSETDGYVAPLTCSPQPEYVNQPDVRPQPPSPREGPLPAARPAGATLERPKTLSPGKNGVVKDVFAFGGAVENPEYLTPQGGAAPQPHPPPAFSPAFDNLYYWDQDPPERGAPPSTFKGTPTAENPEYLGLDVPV

[3] = reduced viability of SK-BR-3 breast cancer cells – cell-based, 24 h, human, pilot screen (AID 572;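 active means viability at or below 10% of carrier control in both of two separate runs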;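 further: compound exposure lasted between 18 and 24 h rather than exactly 24 h; 100% = carrier-treated control wells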); settings: SK-BR-3 viability, CellTiter-Glo luminescence, at 10 µM, stronger effect = lower value
[4] = HUVEC growth inhibition – cell-based, human, primary screen (AID 575;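 active means viability at or below 30% in both replicate assays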;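 further: 100% = median of untreated cell wells with 0.1% DMSO on each plate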); settings: HUVEC proliferation, CellTiter-Glo luminescence, 72 h; at 10 µM; stronger effect = lower value
[5] = H69AR cell proliferation blockers – human, duplicate replicates, primary screen (AID 580;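 active means viability at or under a set limit in both replicates, limit being median viability minus 3 SD, cut at about 48% in these data, passing the limit was not always enough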;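 further: 100% = mean luminescence of untreated wells and 0% = no signal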); settings: H69AR lung tumor cells viability, ATP luminescence, 72 h; at 10 µM; stronger effect = lower value
[6] = MRP1 drug-resistance reversers in H69AR cells – cell-based, doxorubicin co-treatment, pilot screen (AID 601;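 active means viability loss from added drug above about 55%, and viability with drug at most 40%, in both replicates, limit read from the data, passing the limit was not always enough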); settings: CellTiter-Glo, 72 h, at 10 µM; for differential viability (reversal): stronger effect = higher value
[7] = yeast transport mutant growth inhibition pilot in 384-well plates, post-Golgi transport modulator project (AID 636; in the data active means inhibition above about 31%); settings: absorbance 615 nm, about 18 h, stronger effect = higher value
[8] = growth suppression of yeast trafficking mutant, preliminary HTS, modulators of trafficking downstream of Golgi apparatus project, 1536-format plate, OD 615 nm (AID 637; in the data active means inhibition above about 30%); settings: yeast transport mutant growth, absorbance 615 nm, 18 h; stronger effect = higher value
[9] = S. cerevisiae growth inhibition in permissive medium (OD615), pilot counter-assay for S. cerevisiae lifespan shortening project, permissive growth control (AID 705); settings: OD615, 24 h, at 10 µM, stronger effect = higher value
[10] = S. cerevisiae growth inhibition in restrictive medium, OD615, pilot screen, restrictive growth control, yeast lifespan reduction project (AID 706;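 active means growth inhibition above a set limit, 3 SD over mean compound inhibition, in both replicates, cut at about 43% in these data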;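 further: modified DeaD lifespan yeast strain shifted to restrictive glucose medium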); settings: OD615, 48 h, at 10 µM, stronger effect = higher value
[11] = doxorubicin toxicity protection in MRP-1 cells – H69AR cells, CellTiter-Glo, duplicate, MRP-1 activator project, pilot screen (AID 807;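 active means viability increase at or above a cutoff of the median across tested compounds plus 3 SD, cut at about 8.5% in these data, passing the limit was not always enough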;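 further: compound pretreatment 18-22 h then 72 h combined with doxorubicin; 0% = doxorubicin alone and 100% = vehicle without doxorubicin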); settings: H69AR viability with doxorubicin, CellTiter-Glo luminescence; at 10 µM; stronger effect = higher value
[12] = viability of PTEN-null HCT116 cells – cell-based, HCT116 clonal line, CellTiter-Glo, pilot screen (AID 824;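 active means viability at or below 27.92% in each of two runs, the all-compound median minus 4 SD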;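 further: 0% = 20 µM Hyamine control and 100% = vehicle cell control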); settings: HCT116 PTEN-deleted viability, 60 h, at 10 µM, stronger effect = lower value
[13] = RAM pathway blockade in budding yeast – dse1pr::URA3 reporter, 5-FOA selection, pilot screen (AID 869;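 active means inhibition over a set limit, the all-compound mean plus 3 SD, in both replicate runs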;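 further: 0% = DMSO wells with no growth and 100% = 10 µM 1-NA-PP1 with full growth; RAM network block rescues cells from 5-FOA so hits raise OD615 growth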); settings: S. cerevisiae dse1pr::URA3 5-FOA growth, OD615, 2 d; at 10 µM; stronger effect = higher value; strain carries analog-sensitive mutant Cbk1 kinase
[14] = RAM signaling pathway blockade in yeast – S. cerevisiae, Pdr1DBD-CYC8 efflux-inhibited sensitized strain, primary screen (AID 1298;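 active means RAM network inhibition above 8.4% in each of two replicates, 3 SD over the compound average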;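 further: 0% = DMSO untreated cells without growth and 100% = 10 µM 1-NA-PP1 full growth; higher means more yeast growth rescued from 5-FOA killing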); settings: S. cerevisiae cbk1-as DSE1-URA3 strain, 5-FOA growth OD615, 2 d; at 50 µM; stronger effect = higher value
[15] = viability of HCT116 without oncogenic beta-catenin – human colon tumor cells, pilot screen (AID 823;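 active means cell viability at or below a set limit in both duplicate runs, the limit being the all-compound median minus 4 SD, cut at about 23% in these data, passing the limit was not always enough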;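 further: 0% = wells killed by 20 µM Hyamine and 100% = untreated DMSO cell wells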); settings: HCT116 beta-catenin knockout viability, CellTiter-Glo, 60 h; at 10 µM; stronger effect = lower value
[16] = H69AR cells + 2 uM doxorubicin, measured here: viability with 2 uM doxorubicin, stronger effect = lower value
[17] = H69AR cells, compound alone cytotoxicity

CC(O)CN1C(=O)C(CC(=O)Nc2ccc(Cl)cc2)SC1=Nc1ccccc1 (stereo not given)
viability [1]: 97%
Her2 level [2]: 101% (inactive)
viability [3]: 97% (inactive)
viability [4]: 57% (inactive)
viability [5]: 66.4% (inactive)
differential viability (reversal) ([6]; H69AR cells + 2 uM doxorubicin): -10.2% (inactive)
viability [6, 16]: 76.6%
viability [6, 17]: 66.4%
inhibition [7]: -6.99% (inactive)
inhibition [8]: -7.94% (inactive)
growth inhibition [9]: -9.07% (inactive)
growth inhibition [10]: -7.22% (inactive)
viability increase [11]: -3.6% (inactive)
viability [12]: 59.2% (inactive)
inhibition [13]: 2.45% (inactive)
RAM network inhibition [14]: 6.03% (inactive)

CCCc1nnc2n1N=C(c1ccc(-c3cc(Cl)ccc3Cl)o1)CS2
viability [1]: 108%
Her2 level [2]: 94% (inactive)
viability [3]: 108% (inactive)
viability [4]: 97.1% (inactive)
viability [5]: 89.2% (inactive)
differential viability (reversal) ([6]; H69AR cells + 2 uM doxorubicin): 1.35% (inactive)
viability [6, 16]: 87.8%
viability [6, 17]: 89.2%
inhibition [7]: -1.82% (inactive)
inhibition [8]: 0% (inactive)
growth inhibition [9]: -18.6% (inactive)
growth inhibition [10]: 4.29% (inactive)
viability increase [11]: -2.95% (inactive)
viability [15]: 97.8% (inactive)
inhibition [13]: 1.36% (inactive)
RAM network inhibition [14]: 1.93% (inactive)

CSc1ccccc1NC(=O)C1CCCO1 (stereo not given)
viability [1]: 97.5%
Her2 level [2]: 110% (inactive)
viability [3]: 97.5% (inactive)
viability [4]: 102% (inactive)
viability [5]: 93.9% (inactive)
differential viability (reversal) ([6]; H69AR cells + 2 uM doxorubicin): -0.325% (inactive)
viability [6, 16]: 94.2%
viability [6, 17]: 93.9%
inhibition [7]: 1.73% (inactive)
inhibition [8]: -6.03% (inactive)
growth inhibition [9]: -8.35% (inactive)
growth inhibition [10]: -0.95% (inactive)
viability increase [11]: -2.61% (inactive)
viability [12]: 98.6% (inactive)
inhibition [13]: 0.11% (inactive)
RAM network inhibition [14]: 2.42% (inactive)

O=C1CCCC2=C1C(c1cccs1)n1nc(SCc3ccccc3F)nc1N2 (stereo not given)
viability [1]: 85%
Her2 level [2]: 99.5% (inactive)
viability [3]: 85% (inactive)
viability [4]: 65.5% (inactive)
viability [5]: 81.7% (inactive)
differential viability (reversal) ([6]; H69AR cells + 2 uM doxorubicin): 66.1% (active)
viability [6, 16]: 15.6%
viability [6, 17]: 81.7%
inhibition [7]: -0.27% (inactive)
inhibition [8]: 10.2% (inactive)
growth inhibition [9]: -6.56% (inactive)
growth inhibition [10]: -6.42% (inactive)
viability increase [11]: -5.19% (inactive)
viability [12]: 68.4% (inactive)
inhibition [13]: 1.23% (inactive)
RAM network inhibition [14]: 3.02% (inactive)

CCCCOC(=O)c1[nH]c2c(c1C)C(=O)CC(c1cc(OC)c(OC)c(OC)c1)C2 (stereo not given)
viability [1]: 89%
Her2 level [2]: 74.5% (inactive)
viability [3]: 89% (inactive)
viability [4]: 77.4% (inactive)
viability [5]: 72.4% (inactive)
differential viability (reversal) ([6]; H69AR cells + 2 uM doxorubicin): 0.9% (inactive)
viability [6, 16]: 71.5%
viability [6, 17]: 72.4%
inhibition [7]: 0.38% (inactive)
inhibition [8]: -3.33% (inactive)
growth inhibition [9]: -13% (inactive)
growth inhibition [10]: -18.8% (inactive)
viability increase [11]: 1.17% (inactive)
viability [12]: 56.6% (inactive)
inhibition [13]: 1.75% (inactive)
RAM network inhibition [14]: 3.15% (inactive)

CC(C)c1ccc(NC(=O)CCNS(=O)(=O)c2cccc3nonc23)cc1
viability [1]: 98.5%
Her2 level [2]: 89% (inactive)
viability [3]: 98.5% (inactive)
viability [4]: 84.6% (inactive)
viability [5]: 95.3% (inactive)
differential viability (reversal) ([6]; H69AR cells + 2 uM doxorubicin): 1.35% (inactive)
viability [6, 16]: 93.9%
viability [6, 17]: 95.3%
inhibition [7]: -8.9% (inactive)
inhibition [8]: -3.17% (inactive)
growth inhibition [9]: -7.97% (inactive)
growth inhibition [10]: -5.83% (inactive)
viability increase [11]: -1.42% (inactive)
viability [12]: 86.3% (inactive)
inhibition [13]: 0.265% (inactive)
RAM network inhibition [14]: 1.64% (inactive)

COc1ccc(C(C(=O)NC2CCCCC2)N2CCC3(CC2)OCCO3)cc1 (stereo not given)
viability [1]: 86%
Her2 level [2]: 98% (inactive)
viability [3]: 86% (inactive)
viability [4]: 114% (inactive)
viability [5]: 100% (inactive)
differential viability (reversal) ([6]; H69AR cells + 2 uM doxorubicin): 6.97% (inactive)
viability [6, 16]: 93.5%
viability [6, 17]: 100%
inhibition [7]: -7.81% (inactive)
inhibition [8]: 5.71% (inactive)
growth inhibition [9]: -7.27% (inactive)
growth inhibition [10]: -6.88% (inactive)
viability increase [11]: -2.42% (inactive)
viability [12]: 88.8% (inactive)
inhibition [13]: 2.62% (inactive)
RAM network inhibition [14]: 2.77% (inactive)

Cc1ccc(-n2c3c(cc(C(=O)O)c2=O)C(=O)CC(C)(C)C3)cc1
viability [1]: 98%
Her2 level [2]: 82.5% (inactive)
viability [3]: 98% (inactive)
viability [4]: 111% (inactive)
viability [5]: 87.8% (inactive)
differential viability (reversal) ([6]; H69AR cells + 2 uM doxorubicin): -3.07% (inactive)
viability [6, 16]: 90.9%
viability [6, 17]: 87.8%
inhibition [7]: -1.84% (inactive)
inhibition [8]: 0% (inactive)
growth inhibition [9]: -16.4% (inactive)
growth inhibition [10]: -5.83% (inactive)
viability increase [11]: -3.48% (inactive)
viability [12]: 100% (inactive)
inhibition [13]: 0.675% (inactive)
RAM network inhibition [14]: 4.71% (inactive)

Cc1noc(C)c1CSc1ccccc1C(=O)N1CCN(c2ccccc2)CC1
viability [1]: 87%
Her2 level [2]: 86% (inactive)
viability [3]: 87% (inactive)
viability [4]: 97.8% (inactive)
viability [5]: 82% (inactive)
differential viability (reversal) ([6]; H69AR cells + 2 uM doxorubicin): -6.2% (inactive)
viability [6, 16]: 88.2%
viability [6, 17]: 82%
inhibition [7]: -4.46% (inactive)
inhibition [8]: 5.57% (inactive)
growth inhibition [9]: -11.9% (inactive)
growth inhibition [10]: -20% (inactive)
viability increase [11]: -2.25% (inactive)
viability [12]: 72.3% (inactive)
inhibition [13]: 3.5% (inactive)
RAM network inhibition [14]: 4.4% (inactive)

CC(=O)c1cccc(NC(=O)CCNS(=O)(=O)c2cccc3nsnc23)c1
viability [1]: 86%
Her2 level [2]: 78% (inactive)
viability [3]: 86% (inactive)
viability [4]: 95.6% (inactive)
viability [5]: 106% (inactive)
differential viability (reversal) ([6]; H69AR cells + 2 uM doxorubicin): 11.8% (inactive)
viability [6, 16]: 94.5%
viability [6, 17]: 106%
inhibition [7]: -6.58% (inactive)
inhibition [8]: 6.19% (inactive)
growth inhibition [9]: -5.2% (inactive)
growth inhibition [10]: -11% (inactive)
viability increase [11]: -2.11% (inactive)
viability [12]: 93.5% (inactive)
inhibition [13]: 1.73% (inactive)
RAM network inhibition [14]: 2% (inactive)
